# PubChem BioAssay (NCATS)
# Records with an inconclusive call do not appear. Where a call stands in place of a potency, no number is given. Active and inactive are the calls of the source. Unless noted, the call rests on the fitted dose curve; in most records, active means well fitted inhibition curve with a large enough effect; inconclusive means small, poorly fitted or top-dose-only effect; inactive means no such curve, though single readings can be large or run the other way.
# Target: Atrial natriuretic peptide receptor 1 (Homo sapiens) (UniProt P16066)
# Sequence (P16066 whole entry, looked up): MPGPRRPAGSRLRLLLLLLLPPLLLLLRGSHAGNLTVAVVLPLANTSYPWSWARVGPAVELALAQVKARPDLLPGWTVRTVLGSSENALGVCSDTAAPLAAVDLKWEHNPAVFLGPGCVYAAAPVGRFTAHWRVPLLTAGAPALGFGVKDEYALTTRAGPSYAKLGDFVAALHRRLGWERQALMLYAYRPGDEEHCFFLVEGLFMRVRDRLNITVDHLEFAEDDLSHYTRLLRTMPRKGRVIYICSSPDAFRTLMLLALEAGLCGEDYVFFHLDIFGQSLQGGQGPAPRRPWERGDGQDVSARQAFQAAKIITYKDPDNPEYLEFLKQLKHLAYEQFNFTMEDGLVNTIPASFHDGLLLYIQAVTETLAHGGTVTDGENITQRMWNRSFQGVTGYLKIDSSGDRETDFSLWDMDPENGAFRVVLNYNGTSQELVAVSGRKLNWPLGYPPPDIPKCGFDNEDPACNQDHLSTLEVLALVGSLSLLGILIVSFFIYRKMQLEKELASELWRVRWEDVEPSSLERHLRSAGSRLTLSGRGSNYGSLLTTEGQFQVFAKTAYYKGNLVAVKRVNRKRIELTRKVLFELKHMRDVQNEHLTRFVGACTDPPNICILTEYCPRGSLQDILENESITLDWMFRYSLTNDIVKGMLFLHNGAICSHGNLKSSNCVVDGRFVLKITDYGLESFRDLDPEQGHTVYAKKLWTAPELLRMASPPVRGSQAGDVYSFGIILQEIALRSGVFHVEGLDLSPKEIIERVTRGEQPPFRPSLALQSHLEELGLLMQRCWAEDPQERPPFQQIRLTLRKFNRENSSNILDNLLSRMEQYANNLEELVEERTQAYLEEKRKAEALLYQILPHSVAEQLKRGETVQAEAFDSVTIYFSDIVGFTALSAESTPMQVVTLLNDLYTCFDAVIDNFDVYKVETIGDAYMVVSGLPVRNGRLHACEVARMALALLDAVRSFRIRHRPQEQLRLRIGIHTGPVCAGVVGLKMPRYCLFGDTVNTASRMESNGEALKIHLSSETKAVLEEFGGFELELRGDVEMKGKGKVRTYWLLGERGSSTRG
# Assay: Natriuretic polypeptide receptor (hNpr1) antagonism - Pilot screen (AID 1347049; calls by dose curve;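 further: agonist-evoked cGMP luminescence read 20 min after hNppA addition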; further: potency means the concentration at half of the fitted maximal effect)
# Settings: hNpr1 cells, antagonist mode cGMP read-out; series mostly up to 57.5 µM
# How it was run: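 HEK293 cells co-expressing hNpr1 and the GloSensor pGS-40F cGMP luciferase sensor were preloaded with 2% GloSensor reagent for 2 h. Compounds were added for 30 min at room temperature, then cells were stimulated with 0.1 nM hNppA for 20 min before luminescence readout.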
row,SMILES,Potency
1,NC[C@@H]1O[C@H](C23CC4CC(CC(C4)C2)C3)Cc2c1ccc(O)c2O,inactive
2,O=S(=O)(c1cccc2c(I)cccc12)N1CCCNCC1,inactive
3,Fc1cccc(/C=N/N=C/c2cccc(F)c2)c1,inactive
4,O=Nc1ccc2oc(=O)ccc2c1,inactive
5,OCC1O[C@H]([S-])[C@H](O)[C@@H](O)[C@@H]1O.[Au+] (stereo not given in full),inactive
6,O=C(/C=C/c1ccc(O)cc1)c1ccc(O)cc1O,30.1 µM (active)
7,N#C/C(=C\c1ccc(-c2cc(Cl)ccc2Cl)o1)C(=O)Nc1cccc2ncccc12,inactive

# Target: Atrial natriuretic peptide receptor 2 (Homo sapiens) (UniProt P20594)
# Sequence (P20594 whole entry, looked up): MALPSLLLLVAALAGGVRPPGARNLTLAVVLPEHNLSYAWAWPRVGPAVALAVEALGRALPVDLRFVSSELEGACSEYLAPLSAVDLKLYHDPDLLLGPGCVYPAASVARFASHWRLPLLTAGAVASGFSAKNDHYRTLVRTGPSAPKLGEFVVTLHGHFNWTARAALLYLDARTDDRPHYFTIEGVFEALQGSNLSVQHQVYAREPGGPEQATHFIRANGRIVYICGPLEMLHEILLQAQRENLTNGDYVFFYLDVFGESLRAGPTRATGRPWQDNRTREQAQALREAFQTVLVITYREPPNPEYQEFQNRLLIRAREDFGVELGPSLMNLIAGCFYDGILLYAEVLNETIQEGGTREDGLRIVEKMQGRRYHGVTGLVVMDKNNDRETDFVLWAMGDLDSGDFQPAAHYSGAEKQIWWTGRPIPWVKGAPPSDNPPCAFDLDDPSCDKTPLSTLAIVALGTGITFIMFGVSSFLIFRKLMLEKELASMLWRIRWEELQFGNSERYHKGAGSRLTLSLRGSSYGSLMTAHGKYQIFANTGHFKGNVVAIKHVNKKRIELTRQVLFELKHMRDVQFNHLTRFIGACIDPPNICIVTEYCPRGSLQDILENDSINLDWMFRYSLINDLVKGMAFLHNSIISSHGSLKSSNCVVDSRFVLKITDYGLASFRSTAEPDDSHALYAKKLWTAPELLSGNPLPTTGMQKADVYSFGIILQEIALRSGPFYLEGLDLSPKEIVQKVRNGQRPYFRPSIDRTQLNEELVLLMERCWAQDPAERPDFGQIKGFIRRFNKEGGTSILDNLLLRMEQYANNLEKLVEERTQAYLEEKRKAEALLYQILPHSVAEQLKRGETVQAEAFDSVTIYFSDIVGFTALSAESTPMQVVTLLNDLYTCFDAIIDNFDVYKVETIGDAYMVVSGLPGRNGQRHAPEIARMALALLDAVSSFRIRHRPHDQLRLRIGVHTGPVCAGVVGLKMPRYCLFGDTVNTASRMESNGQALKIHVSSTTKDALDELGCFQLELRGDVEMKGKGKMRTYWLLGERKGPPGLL
# Assay: Natriuretic polypeptide receptor (hNpr2) antagonism - Pilot subtype selectivity assay (AID 1347050; calls by dose curve; further: potency means the concentration at half of the fitted maximal effect)
# Settings: NPR2-expressing cells, cGMP antagonist-mode read-out; series mostly up to 38.3 µM
# How it was run: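 cGMP-sensor HEK293/hNpr2 cells; 2% GloSensor reagent 2 h RT; compounds 30 min; baseline luminescence read; 1 nM hNppC agonist 20 min RT; final luminescence read by CCD camera. Antagonism = reduced post-agonist signal.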
row,SMILES,Potency
1,O=C(c1cc(O)c(O)c([N+](=O)[O-])c1)c1ccccc1F,inactive
2,OCC1O[C@H](O)C(Cl)C(O)C1O (stereo not given in full),inactive
3,Clc1ccc(N2CCN(Cc3cc4ccccn4n3)CC2)cc1,inactive
4,NCCCCC(=O)O,inactive
5,NC[C@@H]1O[C@H](C23CC4CC(CC(C4)C2)C3)Cc2c1ccc(O)c2O,inactive
6,Brc1c(Br)c(Br)c2n[nH]nc2c1Br,inactive
7,Oc1ccccc1O,inactive
8,O=C(O)CNC(=O)C(CS)Cc1ccccc1 (stereo not given),inactive
9,CO/S(=N\S(=O)(=O)c1ccc(Cl)cc1)c1ccc([N+](=O)[O-])cc1 (stereo not given),inactive
10,CC1(C)CCC=[N+]1[O-],inactive
11,COc1cc2c(CCNC(C)=O)c[nH]c2cc1Cl,inactive
12,O=C(O)c1cc(=O)c2ccccc2[nH]1,inactive
13,O=P(O)(O)C(Cl)(Cl)P(=O)(O)O,inactive
14,CN1C2CC(OC(=O)[C@H](CO)c3ccccc3)CC1C1OC12 (stereo not given in full),inactive
15,N.N.N.N.N.N.N.N.N.N.N.N.N.N.O.O.[Ru+4].[Ru+5].[Ru+5],inactive
16,Cn1ncc(S(=O)(=O)Cc2ccccc2)c(Br)c1=O,11.7 µM (active)
17,CCCCC/C=C\CC(O)/C=C/c1cccc(CC(O)CCCCO)n1 (stereo not given),inactive
18,OCC1O[C@H]([S-])[C@H](O)[C@@H](O)[C@@H]1O.[Au+] (stereo not given in full),inactive
19,Fc1ccc(C(OCCCc2cnc[nH]2)c2ccc(F)cc2)cc1,inactive
20,CN1CCc2cc(NC(=O)Nc3cccnc3)ccc21,inactive
21,O=c1[nH]c2cc(C(F)(F)F)ccc2n1-c1cc(C(F)(F)F)ccc1O,inactive
22,c1ccc(-c2ccccn2)nc1,inactive
23,CCCCCCCCCCCCCCCCCC(=O)OC(CC(=O)O)C[N+](C)(C)C (stereo not given),inactive
24,Cn1c(=O)c2[nH]c(-c3ccccc3)nc2n(C)c1=O,inactive
25,Cc1cc(NC2CCCCC2)nc(-n2nc(C)cc2C)n1,inactive

# Test system: not listed separately
# Assay: NS1 protein of Zika virus - qHTS assay to identify small molecule inhibitors in human HEK 293 cells (AID 1347053); further: nearly all actives have a fitted effect of over 55% in size
# Settings: HEK293 ZIKV MR766 infection, NS1 TR-FRET, 24 h; series mostly up to 46.1 µM
# How it was run: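 Following 20 h seeding, HEK 293 cells took compound, then 1 h later ZIKV MR766 (MOI = 0.5). Incubation ran 24 h at 37 C before TR-FRET detection of NS1; a drop in signal indicates inhibition.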
row,SMILES,Potency
1,O=C(c1cc(O)c(O)c([N+](=O)[O-])c1)c1ccccc1F,inactive
2,COc1ccc(/C=C/c2nc(NCCCN(C)C)c3ccccc3n2)cc1,inactive
3,OCC1O[C@H](O)C(Cl)C(O)C1O (stereo not given in full),inactive
4,Clc1ccc(N2CCN(Cc3cc4ccccn4n3)CC2)cc1,inactive
5,NCCCCC(=O)O,inactive
6,CC(C)OC(=O)c1cc(C(=O)OC(C)C)cc([N+](=O)[O-])c1,inactive
7,Brc1c(Br)c(Br)c2n[nH]nc2c1Br,inactive
8,Oc1ccccc1O,inactive
9,O=S(=O)(c1cccc2c(I)cccc12)N1CCCNCC1,inactive
10,O=c1[nH]c2ccccc2n1CCCN1CCN(C(c2ccccc2)c2ccccc2)CC1,inactive
11,O=C(O)CNC(=O)C(CS)Cc1ccccc1 (stereo not given),inactive
12,CC1(C)CCC=[N+]1[O-],inactive
13,COc1cc2c(CCNC(C)=O)c[nH]c2cc1Cl,inactive
14,Fc1cccc(/C=N/N=C/c2cccc(F)c2)c1,inactive
15,O=C(O)c1cc(=O)c2ccccc2[nH]1,inactive
16,CN(C)CCC(c1ccc(Cl)cc1)c1ccccn1 (stereo not given),inactive
17,O=P(O)(O)C(Cl)(Cl)P(=O)(O)O,inactive

row,SMILES,Potency
1,CN1C2CC(OC(=O)[C@H](CO)c3ccccc3)CC1C1OC12 (stereo not given in full),inactive
2,N.N.N.N.N.N.N.N.N.N.N.N.N.N.O.O.[Ru+4].[Ru+5].[Ru+5],inactive
3,Cn1ncc(S(=O)(=O)Cc2ccccc2)c(Br)c1=O,inactive
4,O=Nc1ccc2oc(=O)ccc2c1,inactive
5,Nc1cc(-c2ccncc2)c[nH]c1=O,inactive
6,O=C(/C=C/c1ccc(O)cc1)c1ccc(O)cc1O,inactive
7,CNCC[C@H](Oc1ccc(C(F)(F)F)cc1)c1ccccc1,inactive
8,Fc1ccc(C(OCCCc2cnc[nH]2)c2ccc(F)cc2)cc1,inactive
9,CN1CCc2cc(NC(=O)Nc3cccnc3)ccc21,inactive
10,O=c1[nH]c2cc(C(F)(F)F)ccc2n1-c1cc(C(F)(F)F)ccc1O,inactive
11,c1ccc(-c2ccccn2)nc1,inactive
12,CCCCCCCCCCCCCCCCCC(=O)OC(CC(=O)O)C[N+](C)(C)C (stereo not given),inactive
13,Cn1c(=O)c2[nH]c(-c3ccccc3)nc2n(C)c1=O,inactive
14,O=c1cc(-c2ccccc2)oc2c(O)c(O)ccc12,inactive
15,Cc1cc(NC2CCCCC2)nc(-n2nc(C)cc2C)n1,inactive
16,N#C/C(=C\c1ccc(-c2cc(Cl)ccc2Cl)o1)C(=O)Nc1cccc2ncccc12,inactive
